IL-1B inflam inh – inflammasome signaling inhibition, IL-1 beta readout; THP-1 LPS/ATP IL-1B secretion, AlphaLISA, 16 h; hits give low values; activity change, % at 57.5 µM; actives 4.7% (n = 360,000); AID 743279; in the data active means activity change below about -50%; inconclusive means mostly about -30% to -49%; further: on the % scale 0 is the no-effect control and ±100 the full control effect
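Secreted IL-1B measured by AlphaLISA bead assay after 16 h compound exposure of THP-1 cells; compounds (final up to 57.5 uM) added 1 h before LPS (250 ng/mL) and ATP (1.25 mM) stimulation; lower signal means less secretion.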
TDP1 cell noCPT – qHTS for Inhibitors of human tyrosyl-DNA phosphodiesterase 1 (TDP1): qHTS in cells in absence of CPT; DT40 Tdp1-/- hTDP1 cells, no CPT, ATP luminescence, 48 h; actives 15% (n = 420,000); Potency, µM (highest dose often 46.2 µM), without a hit: top-dose activity change, negative = growth inhibition, most hits filed as inhibitors; further: potency means the concentration at half of the fitted maximal effect; on the % scale 0 is the no-effect control and ±100 the full control effect; nearly all actives have a fitted effect of over 55% in size
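Seeded 400 DT40-hTDP1 cells/well (vehicle DMSO, no 20 nM CPT); pinned compounds; ≥48 hr at 37 °C; CellTiter-Glo luminescence as viability measure.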
SW480 rereplic – DNA re-replication induction in SW480 cells | SW480 DNA re-replication, Hoechst DNA content imaging, 48 h | Potency, µM (top dose mostly 46.1 µM), for inactives: at the top dose re-replication activation, actives largely listed as activators | actives 1.8% (n = 340,000) | AID 624297; further: potency means the concentration at half of the fitted maximal effect; % of control where 0% means no effect; nearly all actives have a fitted effect of over 55% in size
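Readout is total intensity of Hoechst-stained nuclei, excited at 405 nm and collected at 500-530 nm. Compound treatment lasted 48 hr at 37 C in 5% CO2 before staining.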
TDP1 cell CPT – DT40-hTDP1 cell growth loss with CPT; AID 686979; chicken DT40 Tdp1-/-;hTDP1 cells + 20 nM CPT, ATP luminescence, 48 h; Potency, µM (highest dose often 46.2 µM), for the others: top-dose activity change, negative = growth inhibition, actives largely listed as inhibitors; actives 12% (n = 420,000); further: potency means the concentration at half of the fitted maximal effect; on the % scale 0 is the no-effect control and ±100 the full control effect; nearly all actives have a fitted effect of over 55% in size
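Cell growth measured by CellTiter-Glo luminescence after a minimum 48 h, 37 C compound exposure with 20 nM CPT in Tdp1-knockout DT40 cells stably expressing hTDP1, seeded 400/well; qHTS titration format.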
BCR signal inh – inhibitors of chronic active B-cell receptor signaling | ABC-DLBCL IkBa-CBG/CBR reporter, luminescence ratio, 4 h | Potency, µM (highest dose often 46.1 µM), for inactives: at the highest dose activity change, negative = inhibition, hits mostly inhibitors | actives 0.05% (n = 340,000) | AID 493014; active means well fitted inhibition curve with a large enough effect in the signal ratio, with a control signal flat, not every such curve was filed as active; inconclusive means small, poorly fitted or top-dose-only effect, or effect the other way, or a change in a side signal; the % refers to the signal ratio;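 further: potency means the concentration at half of the fitted maximal effect; plate controls were basal doxycycline-induced cells for no effect and cells given 10 µM MG132 for full effect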
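Compounds up to 46 uM were incubated four hours with TMD8 cells whose green CBG68 luciferase is fused to IkappaBalpha; red CBR luminescence normalised the signal, and concentration-effect curves were fitted to fusion, red and ratio data.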
MCF10A rerep – inducers of DNA re-replication in MCF 10A breast cells. actives 2.9% (n = 350,000). MCF 10A DNA re-replication, Hoechst nuclear intensity, 48 h. Potency, µM (titrated, usually from 46.1 µM), for the others: top-dose activity, positive = re-replication, actives largely listed as activators; further: potency means the concentration at half of the fitted maximal effect; % of control where 0% means no effect; nearly all actives have a fitted effect of over 50% in size
An asterisk follows results filed as active; u = inconclusive; x = not tested or not shown; [ ] = dose if it differs, or a comment. A selection: hits, their analogues and other compounds. The true share with any hit is near 19%. Unless noted, the call rests on the fitted dose curve; in most records, active means well fitted curve in the direction sought with a large enough effect; inconclusive means small, poorly fitted or top-dose-only effect, or another doubt; inactive means no such curve, though single readings can be large; an effect the other way counts as inactive or inconclusive.

SMILES	IL-1B inflam inh	TDP1 cell noCPT	SW480 rereplic	TDP1 cell CPT	BCR signal inh	MCF10A rerep
O=C(CSc1nc(=O)n2ccccc2n1)OCc1ccccc1	-6	13%	0%	1%	13%	-2%
O=C(CC1S/C(=N/N=C/c2cccnc2)NC1=O)Nc1ccccc1 (centres undefined)	34	0%	-1%	12%	u	17%
COc1ccc([C@@H]2C[C@H]3[C@@H](CN2S(=O)(=O)c2ccccc2)C(=O)C[C@@H](c2cccc4ccccc24)N3S(=O)(=O)c2ccc(C)cc2)cc1	0	1%	x	11%	x	x
CCOc1ccc(OCC)c(-c2c(=O)n(OCc3ccccc3Br)c3ccccc3[n+]2[O-])c1	-28	8.9µM*	u	10µM*	u	-14%
O=C(NCCc1ccc(F)cc1)C(=O)NCC(c1cccs1)S(=O)(=O)c1ccc(F)cc1 (centres undefined)	x	u	x	u	-5%	x
C/C(=N\Nc1cc(Cl)nc(C)n1)c1ccccc1	-16	-21%	-3%	u	-10%	6%
COc1cc(OC)cc(-c2sc3ccc(OC)cc3c2C#CC(C)(C)O)c1	-9	-12%	12%	-15%	-4%	69%
O=C(OCC(=O)N(CCc1ccccc1)Cc1ccccc1)c1cccc(S(=O)(=O)N2CCOCC2)c1	21	7.3µM*	22%	u	x	u
CC(C)N1C(=O)S/C(=C/c2ccc(Sc3nc4ccccc4[nH]3)o2)C1=O	-79*	10µM*	u	15µM*	u	u
CCN(CC(=O)Nc1ccc2c(c1)OCCO2)C(=O)COc1ccc(C)cc1	2	-3%	-4%	-1%	-15%	-26%
CCc1noc(C)c1C(=O)Nc1ccc(S(=O)(=O)N2CCCC(C)C2)cc1 (centres undefined)	-3	u	-1%	u	3%	1%
Cc1cc(C)c(NC(=O)Cn2nnc(-c3nc(-c4ccccc4)no3)c2N)c(C)c1	x	-2%	x	0%	x	x
CC(=O)C1=C(c2ccc(Cl)c(Cl)c2)N(C(C)=O)n2c(nnc2C2CCCCC2)S1	x	-27%	x	u	-8%	x
N#Cc1cc2cc3c(cc2nc1SCC(=O)N1CCOCC1)OCO3	-8	-23%	-2%	2%	2%	2%
CCC1CN(C(=O)N2CCC(C(=O)NCc3cccs3)CC2)c2cc(C)ccc2O1 (centres undefined)	x	23µM*	x	18µM*	x	x
COc1cc(-c2c(-c3ccc4c(c3)OCO4)noc2-c2ccsc2)cc(OC)c1OC	x	-28%	x	u	x	x
Cc1cccc(NS(=O)(=O)c2ccc(C(=O)N3CCCCCC3)cc2)c1C	-2	23µM*	-370%	u	2%	5%
CC(NCc1ccc([N+](=O)[O-])cc1)C1COc2ccccc2O1 (centres undefined)	-13	21µM*	-2%	-1%	u	13%
COc1ccc(OC)c(-c2cc(Cl)c3c(c2)CC(CNC(=O)c2coc4c2C(=O)CCC4)O3)c1 (centres undefined)	x	-15%	x	15%[9.04 µM]	x	x
CC(C)COc1cccc(C(=O)Nc2cc(S(=O)(=O)N3CCOCC3)ccc2N2CCCC2)c1	x	21µM*	12%	u	x	18%
COc1ccccc1NC(=O)COc1ccc(C(=O)NC2CCCc3ccccc32)cc1OC (centres undefined)	33	7.3µM*	6%	u	u	u
Cc1ccc(CCNC(=O)C2CCN(S(=O)(=O)c3ccc4c(c3)NC(=O)C(C)S4)CC2)cc1 (centres undefined)	-68*	18µM*	-6%	u	u	-3%

Compound activity from PubChem.
